Laboratory results published in PubChem BioAssay AID1851 (National Center for Advancing Translational Sciences (NCATS), 2009).
Screen size: about 16,000 compounds; about 2,600 (16%) were called active. Another 20% or so got no clear call; they are omitted. Calls come from the whole dose curve; as a rule, active = well fitted curve in the direction sought with a large enough effect; inconclusive = small, poorly fitted or top-dose-only effect, or effect the other way; inactive = no such curve, though single readings can be large or run the other way. Not all results are given here. Some compounds were tested as several samples or in several runs, with calls that do not always agree.

Biological target: Cytochrome P450 2D6 (Homo sapiens) (UniProt P10635)
Sequence (P10635 whole entry, looked up): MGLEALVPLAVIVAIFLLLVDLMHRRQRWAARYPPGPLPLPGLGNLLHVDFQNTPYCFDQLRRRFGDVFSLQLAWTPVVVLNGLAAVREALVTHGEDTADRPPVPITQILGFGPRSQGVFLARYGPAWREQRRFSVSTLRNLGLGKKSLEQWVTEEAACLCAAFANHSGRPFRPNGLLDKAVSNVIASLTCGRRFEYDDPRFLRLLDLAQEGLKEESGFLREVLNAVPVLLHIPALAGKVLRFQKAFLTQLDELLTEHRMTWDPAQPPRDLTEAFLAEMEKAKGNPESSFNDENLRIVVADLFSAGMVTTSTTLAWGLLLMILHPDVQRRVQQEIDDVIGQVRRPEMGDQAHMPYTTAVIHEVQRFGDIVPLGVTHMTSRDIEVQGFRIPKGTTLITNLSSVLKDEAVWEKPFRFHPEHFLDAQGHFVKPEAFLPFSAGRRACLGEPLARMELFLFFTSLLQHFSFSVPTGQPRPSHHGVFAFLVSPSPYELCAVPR
Test: Cytochrome panel assay with activity outcomes
Settings: recombinant CYP, pro-luciferin dealkylation, luminescence, p450-cyp2d6; series mostly up to 57.1 µM; activity, negative = inhibition: at the top concentration
% is set by controls: 0 for no effect and ±100 for the full control effect.

SMILES	activity, negative = inhibition	AC50
COc1cccc(NC(=O)C2c3cc(OC)c(OC)cc3C(=O)N(C)C2c2cccnc2)c1 (stereo unspecified)	-22.7% (inactive)	
O=C(O)c1ccc2c3c1cccc3c(=O)n1c3ccccc3nc21		15.8 µM (active)
COc1ccc(-c2nc3cnc(N4CCOCC4)nc3n(C[C@H]3CCCO3)c2=O)cc1	1.59% (inactive)	
CCCc1c(OCCCOc2ccc(OCC(=O)O)cc2)ccc(C(C)=O)c1O	-0.519% (inactive)	
CCN(CC)S(=O)(=O)c1ccc(C(=O)Nc2ncn(Cc3ccccc3)n2)cc1	-4.78% (inactive)	
CC1CCCC(NC(=O)c2n[nH]c(=O)c3ccccc23)C1C (stereo unspecified)	-6.47% (inactive)	
C[C@H](Nc1ncnc2sc3c(c12)CCC3)C(=O)O	0.707% (inactive)	
COc1cc(-c2nnc(COC(=O)c3c4c(nc5ccccc35)CCCC4)o2)cc(OC)c1OC	22.5% (inactive)	
O=C(O)c1cscc1Cc1cccs1	14.2% [at 11.4 µM] (inactive)	
NC(=O)C1CCN(C(=O)OCc2ccccc2)CC1	8.02% (inactive)	
Cc1ccc(C(=O)NCC2CCCO2)cc1N1CCCC1=O (stereo unspecified)	-3.42% (inactive)	
O=C1C=C[C@@H](O)[C@H]2[C@@H]3C(=O)N(c4cccc(Oc5ccccc5)c4)C(=O)[C@@H]3CC[C@H]12	-0.0224% [at 11.4 µM] (inactive)	
Nc1c(N=Nc2cccc(Cl)c2)c(=O)[nH]n1-c1ccccc1	10.4% (inactive)	
Cc1cccc(C(=O)NNC(=O)C(=O)NC(C)(C)C)c1	8.26% (inactive)	
CCC(C)NC(=O)c1c(C)cc(=O)oc1C (stereo unspecified)	4.71% (inactive)	
c1csc(CNc2nc(-c3ccc4c(c3)OCO4)nc3ccccc23)c1		10 µM (active)
COc1ccc(Oc2ncc3nc(C)c(=O)n(C[C@H]4CCCO4)c3n2)cc1	-9.23% (inactive)	
O=C(Cc1ccccc1)Nc1nc2ccc(Cl)cc2c2nc(-c3ccco3)nn12		10 µM (active)
Cc1cc(C)c(NC(=O)C(C)Sc2nnc(-c3ccco3)n2-c2ccccc2)c(C)c1 (stereo unspecified)	-4.41% (inactive)	
COc1ccc2[nH]cc(CCNc3ncncc3-c3ccc(N(C)C)cc3)c2c1		10 µM (active)
COc1ccccc1C(=O)NC(=S)N1CCCc2ccccc21	1.45% (inactive)	
C[C@@H](C(=O)Cc1ccc2ccccc2c1)[C@@H]1C[C@@]1(C)[C@@H](NP(=O)(c1ccccc1)c1ccccc1)c1ccccc1	6.45% (inactive)	
O=c1c(O)c(-c2ccc(O)cc2)oc2cc(O)cc(O)c12		10 µM (active)
O=C1Nc2ccccc2C1=Nc1ccc(S(=O)(=O)Nc2nccs2)cc1	16.3% [at 11.4 µM] (inactive)	

SMILES	activity, negative = inhibition	AC50
CCN(CC)c1ccc(NC(=O)c2cnn(CC)c2)cc1	-6.55% (inactive)	
CCOC(=O)c1sc2nc3c(cc2c1N)COC(C)(CC)C3 (stereo unspecified)	-25.5% (inactive)	
O=C(O)CSc1nc2ccccc2[nH]1	9.25% [at 11.4 µM] (inactive)	
Cc1cc(NC(=O)NC(=O)c2ccc(F)cc2F)n[nH]1	-17.9% (inactive)	
CCN(CC)C(=O)C(=O)N/N=C/c1cccc(Br)c1	16.9% (inactive)	
c1ccc(Nc2ncncc2-c2ccc3c(c2)OCO3)cc1		12.6 µM (active)
CSc1nc2ccccc2cc1/C=C(\C#N)c1ccccc1	-21.5% (inactive)	
O=P(O)(CCP(=O)(O)c1ccccc1)c1ccccc1	0.684% [at 11.4 µM] (inactive)	
O=C(Nc1ccccc1)N1CC[C@@]2(CCCN(C(=O)c3cc(C(F)(F)F)cc(C(F)(F)F)c3)C2)C1		15.8 µM (active)
NCC[C@H]1CCC[C@H](CCN)N1	-7.7% (inactive)	
Cn1cc(C(=O)c2ccc(Cl)cc2Cl)cc1C(=O)O	11.2% (inactive)	
O=C(c1ccncc1)N1CCC2(CC1)CN(C(c1ccccc1)c1ccccc1)C2		0.0251 µM (active)
O=C(COc1ccccc1)Nc1ccc(-c2nnc(-c3ccco3)o2)cc1	-15.7% (inactive)	
O=C(N/N=C/c1ccco1)c1ccccn1	-14.7% (inactive)	
NC(=O)CN1CCOCCOCCOCCOCCOCC1	-5.95% (inactive)	
Oc1c(Cl)cc(C(c2cc(Cl)c(O)c(Cl)c2)C(c2cc(Cl)c(O)c(Cl)c2)c2cc(Cl)c(O)c(Cl)c2)cc1Cl	-3.64% [at 11.4 µM] (inactive)	
COCCn1c(=O)c(-c2cc(F)cc(F)c2)nc2cnc(N3CCN(C)CC3)nc21	-3.39% (inactive)	
S=c1c2[nH]cnc2ncn1CCSc1ncnc2nc[nH]c12	8.54% [at 11.4 µM] (inactive)	
CC(C)NC[C@H](O)c1ccc2ccccc2c1		3.16 µM (active) and inactive
COc1ccc(-n2nnnc2-c2cn(C)nc2C(F)(F)F)cc1	-7.4% (inactive)	
CCOC(=O)c1cncc(C(=O)O)c1	4.25% (inactive)	
Cc1noc(NC(=O)Nc2ccccc2F)c1C#N	0.368% [at 11.4 µM] (inactive)	
O=C(CSCc1ccccc1Cl)NNC(=O)c1ccccc1	1.46% (inactive)	
Nc1nnc(CC(=O)N/N=C/c2cccc([N+](=O)[O-])c2)s1	-21.2% (inactive)	

SMILES	activity, negative = inhibition	AC50
COc1ccccc1CNC(=O)CCN1C(=O)COc2ccc(C)cc21	-7.37% (inactive)	
O=c1[nH]cc(CS(=O)(=O)Cc2c[nH]c(=O)[nH]c2=O)c(=O)[nH]1	-1.45% [at 11.4 µM] (inactive)	
COc1ccc2[nH]cc(CCNc3ccnc(-c4ccccc4C)n3)c2c1		2.51 µM (active)
Cc1ccc(NC(=O)c2cccc(N(C)C)c2)cc1NC(=O)c1ccc(O)cc1	-8.94% (inactive)	
COc1ccc(/C(C#N)=C/c2c(-c3ccc(Cl)cc3)nc3c(C)cccn23)cc1	-21.9% (inactive)	
C[C@@]1(O)CCOC(=O)C1	-3.8% [at 25.6 µM] (inactive)	
CCCCN(CC)Cc1ccc(CNC(=O)Nc2ccc(OC)cc2OC)o1		0.501 µM (active)
CCOC(=O)C(C)(C)[C@H](O)C(C)C	10.9% [at 11.4 µM] (inactive)	
COC(=O)CC1C(=O)NCCN1C(=O)Nc1ccc(Cl)cc1 (stereo unspecified)	4.56% (inactive)	
CCOC(=O)C1=C(C)N=C2c3ccccc3C(=O)C2C1c1ccc(Cl)cc1 (stereo unspecified)		15.8 µM (active)
CCOC(=O)Nc1ccc(C)cc1NC(=O)OCC	10.5% (inactive)	
CC1CC(C)CN(C(=O)CNS(=O)(=O)c2ccc(Br)s2)C1 (stereo unspecified)		3.16 µM (active)
Cc1cnc(CNc2ncnc3ccc(-c4ccccc4CN(C)C)cc23)cn1		2.51 µM (active)
CCOC(=O)CCCNC(=O)c1cncc(Br)c1	0.0414% (inactive)	
O=C(CSc1nnnn1C1CCCC1)Nc1ccc(F)cc1		14.1 µM (active)
O=C(O)C/C(=C\c1ccco1)C(=O)O	1.84% [at 11.4 µM] (inactive)	
COc1ccc(-c2nc3cnc(N4CCNCC4)nc3n(Cc3ccc(F)cc3)c2=O)cc1	-0.475% (inactive)	
Cc1cc(NCCO)c2ccccc2n1	-41% (inactive)	
CCCc1nnc(NC(=O)C(CC)OC(=O)c2cc(C)nc3ccccc23)s1 (stereo unspecified)	-10.4% (inactive)	
N=C(N)SCCCN	-11.8% [at 11.4 µM] (inactive)	
C=CCNC(=O)CC(=O)N/N=C/c1cccc(Br)c1	-2.86% (inactive)	
Cc1ccc(/C(O)=C2/C(=O)C(=O)N(CCCn3ccnc3)C2c2ccccn2)cc1 (stereo unspecified)		inactive
CN1CCCC2(CCN(S(=O)(=O)c3ccccc3)CC2)C1	-20.3% (inactive)	
Cc1cc(=O)[nH]c2c1c(C)nn2C1CCOC(C)(C)C1 (stereo unspecified)	-7.73% (inactive)	

SMILES	activity, negative = inhibition	AC50
Cc1cccc(NC(=S)N2CCC(N(C)CC3CCCO3)CC2)c1C (stereo unspecified)	-16.1% (inactive)	
Cc1cccc(NC(NC(=O)c2cccnc2)C(Cl)(Cl)Cl)c1 (stereo unspecified)	5.38% (inactive)	
CCc1ccccc1N1C(=O)c2cccc3c(N4CCOCC4)c([N+](=O)[O-])cc(c23)C1=O	2.74% (inactive)	
Cc1ccc(-n2c(-c3ccc(Br)cc3)c[n+]3c2CCc2ccc4cccnc4c2-3)cc1		1.41 µM (active)
C/C=C\C[C@@H](C)[C@@H](O)[C@H]1C(=O)N[C@@H](CC)C(=O)N(C)CC(=O)N(C)[C@@H](CC(C)C)C(=O)N[C@@H](C(C)C)C(=O)N(C)[C@@H](CC(C)C)C(=O)N[C@@H](C)C(=O)N[C@H](C)C(=O)N(C)[C@@H](CC(C)C)C(=O)N(C)[C@@H](CC(C)C)C(=O)N(C)[C@@H](C(C)C)C(=O)N1C	-14.7% (inactive)	
CC(NC(=O)c1ccc(Cl)cc1)c1nnc(SCc2ccc([N+](=O)[O-])cc2)n1C (stereo unspecified)	-14.9% (inactive)	
CN(C)c1ccc(-c2cc(NCc3ccccc3)ncn2)cc1	-17.2% (inactive)	
CN1CCc2c(c3ccccc3n2C)C1		12.6 µM (active)
Cc1ccc(-n2c(SCC(=O)N3CCOCC3)nnc2-c2cccnc2)cc1	0.21% (inactive)	
CCOC(=O)c1c(-c2ccccc2)nc2ccc(Cl)cn12	-16.8% (inactive)	
CC(=O)Nc1nc(NC(C)=O)c2[nH]c(CO)nc2n1	-2.84% [at 11.4 µM] (inactive)	
Nc1ncnc2c1ncn2C[C@@H](O)C(=O)O	10.9% [at 11.4 µM] (inactive)	
COc1cc(CNn2nnnc2N)ccc1OCc1c(Cl)cccc1Cl	0.965% (inactive)	
NS(=O)(=O)c1ccc(CCNC(=O)C2CCCN2C(=O)OCc2ccccc2)cc1 (stereo unspecified)	-16.8% (inactive)	
COc1ccc(S(=O)(=O)N(CC(=O)N2CCCC2)Cc2ccccc2)cc1	-30.1% (inactive)	
FC(F)(F)c1ccccc1-c1ccc2ncnc(NCc3cccnc3)c2c1		1.58 µM (active)
C[C@@H]1NC(=O)C/C=C\[C@@H](C)[C@@H]2C=C[C@H](O)[C@@H](COC(=O)[C@H](C)NC(=O)C/C=C\[C@@H](C)[C@@H]3C=C[C@H](O)[C@@H](COC1=O)O3)O2	9.45% [at 11.4 µM] (inactive)	
O=C(NC(=S)Nc1ccc(C(=O)N2CCOCC2)cc1)c1ccc([N+](=O)[O-])cc1	17.4% (inactive)	
COc1ccc(O[C@H]2C=C[C@@H](c3ccccc3)O[C@H]2COC(=O)CC/C(C)=N\O[C@@H](C)c2cc(-c3c(C)cc(C)cc3C)no2)cc1	-7.29% [at 11.4 µM] (inactive)	
C[C@@H]1C[C@H](C)CN(S(=O)(=O)c2cc(Cl)c(Oc3ccc([N+](=O)[O-])cc3Cl)c(Cl)c2)C1	2.46% [at 11.4 µM] (inactive)	
CCC(=S)/C=C1\Sc2ccccc2N1CCCS(=O)(=O)O	-2.63% (inactive)	
O=S(=O)(c1ccccc1)N1CCC2(CCCN(c3ncccn3)C2)CC1		12.6 µM (active)
CCOc1ncnc2c1oc1nc(CC(C)C)c3c(c12)CC(C)(C)OC3	-20.9% (inactive)	
CCc1cc2c(NCCO)ncnc2s1	-3.72% (inactive)	
